Results from PubChem BioAssay AID1159580 (chemical genetic matrix, 2015).
In all, about 5,500 compounds went through this assay and about 2,000 (36%) were called active. Not shown: some 18% with an inconclusive outcome. Rule as the data show it: active = normalized growth mostly below about 0.91 (no sharp cut-off); inconclusive = no clear call, values can overlap the other calls; inactive = mostly above about 0.92. The list shows a part of the results.

Test: chemical genetic growth profiling, strain panel (AID 1159580);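 also: tested at 20 µM; growth read once vehicle control cultures reached saturation at 30 °C; 1 = growth at the plate median or of vehicle wells; lower values mean less growth of the strain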
Conditions: growth OD

Measured: normalized growth

Clc1ccc(COC(Cn2ccnc2)c2ccc(Cl)cc2Cl)c(Cl)c1 (configuration not stated)
active: S. cerevisiae deletion strains, locus YJR075W, strain HOC1, active compounds read low 0.0654 | S. cerevisiae deletion strains, locus YKL009W, strain mrt4, active compounds read low 0.0991 | S. cerevisiae deletion strains, locus YKL068W, active compounds read low 0.0685 | S. cerevisiae deletion strains, locus YKL085W, strain MDH1 (second series), active compounds read low 0.0665 | S. cerevisiae deletion strains, locus YKL085W, strain MDH1, active compounds read low 0.0665 | S. cerevisiae deletion strains, locus YKL160W, strain elf1, active compounds read low 0.0826 | S. cerevisiae deletion strains, locus YKL190W, strain CNB1, active compounds read low 0.046 | S. cerevisiae deletion strains, locus YKR001C, strain vps1, active compounds read low 0.0634 | S. cerevisiae deletion strains, locus YKR026C, strain gcn3, active compounds read low 0.0698 | S. cerevisiae deletion strains, locus YKR091W, strain srl3, active compounds read low 0.0616 | S. cerevisiae deletion strains, locus YLL001W, strain dnm1, active compounds read low 0.0638 | S. cerevisiae deletion strains, locus YLL026W, active compounds read low 0.0593 | S. cerevisiae deletion strains, locus YLL041C, strain sdh2, active compounds read low 0.0595 | S. cerevisiae deletion strains, locus YLR027C, strain aat2, active compounds read low 0.0575 | S. cerevisiae deletion strains, locus YLR039C, strain RIC1, active compounds read low 0.0754 | S. cerevisiae deletion strains, locus YLR058C, strain SHM2, active compounds read low 0.0389 | S. cerevisiae deletion strains, locus YLR102C, strain apc9, active compounds read low 0.0667 | S. cerevisiae deletion strains, locus YLR113W, strain HOG1, active compounds read low 0.128 | S. cerevisiae deletion strains, locus YLR221C, strain rsa3, active compounds read low 0.0643 | S. cerevisiae deletion strains, locus YLR258W, strain gsy2, active compounds read low 0.0636 | S. cerevisiae deletion strains, locus YLR262C, strain YPT6 (second series), active compounds read low 0.0835 | S. cerevisiae deletion strains, locus YLR262C, strain YPT6, active compounds read low 0.0925 | S. cerevisiae deletion strains, locus YLR268W, strain sec22, active compounds read low 0.0664 | S. cerevisiae deletion strains, locus YLR320W, strain mms22, active compounds read low 0.087 | S. cerevisiae deletion strains, locus YLR330W, strain CHS5, active compounds read low 0.0522 | S. cerevisiae deletion strains, locus YLR342W, strain FKS1 (second series), active compounds read low 0.0607 | S. cerevisiae deletion strains, locus YLR342W, strain FKS1, active compounds read low 0.0655 | S. cerevisiae deletion strains, locus YLR357W, strain rsc2, active compounds read low 0.124 | S. cerevisiae deletion strains, locus YLR370C, strain arc18, active compounds read low 0.064 | S. cerevisiae deletion strains, locus YLR371W, strain rom2, active compounds read low 0.0643 | S. cerevisiae deletion strains, locus YLR384C, strain iki3, active compounds read low 0.0632 | S. cerevisiae deletion strains, locus YLR418C, strain cdc73, active compounds read low 0.104 | S. cerevisiae deletion strains, locus YML016C, strain PPZ1, active compounds read low 0.0516 | S. cerevisiae deletion strains, locus YML032C, strain rad52, active compounds read low 0.0665 | S. cerevisiae deletion strains, locus YML120C, strain ndi1, active compounds read low 0.0587 | S. cerevisiae deletion strains, locus YML124C, strain tub3, active compounds read low 0.058 | S. cerevisiae deletion strains, locus YMR058W, strain fet3, active compounds read low 0.0613 | S. cerevisiae deletion strains, locus YMR078C, strain ctf18, active compounds read low 0.0692 | S. cerevisiae deletion strains, locus YMR125W, strain sto1, active compounds read low 0.0759 | S. cerevisiae deletion strains, locus YMR129W, active compounds read low 0.0593 | S. cerevisiae deletion strains, locus YMR205C, strain PFK2, active compounds read low 0.0878 | S. cerevisiae deletion strains, locus YMR223W, strain ubp8, active compounds read low 0.0663 | S. cerevisiae deletion strains, locus YMR231W, strain pep5, active compounds read low 0.171 | S. cerevisiae deletion strains, locus YMR263W, strain SAP30, active compounds read low 0.062 | S. cerevisiae deletion strains, locus YMR307W, strain GAS1, active compounds read low 0.107 | S. cerevisiae deletion strains, locus YNL067W, strain RPL9B, active compounds read low 0.0502 | S. cerevisiae deletion strains, locus YNL071W, strain lat1, active compounds read low 0.0615 | S. cerevisiae deletion strains, locus YNL128W, strain TEP1, active compounds read low 0.0612 | S. cerevisiae deletion strains, locus YNL153C, strain GIM3, active compounds read low 0.0486 | S. cerevisiae deletion strains, locus YNL183C, strain NPR1, active compounds read low 0.00703 | S. cerevisiae deletion strains, locus YNL209W, strain ssb2, active compounds read low 0.0642 | S. cerevisiae deletion strains, locus YNL233W, strain BNI4, active compounds read low 0.0542 | S. cerevisiae deletion strains, locus YNL248C, strain rpa49, active compounds read low 0.0801 | S. cerevisiae deletion strains, locus YNL250W, strain rad50, active compounds read low 0.0712 | S. cerevisiae deletion strains, locus YNL271C, strain bni1, active compounds read low 0.0673 | S. cerevisiae deletion strains, locus YNL298W, strain CLA4, active compounds read low 0.0653 | S. cerevisiae deletion strains, locus YNL307C, strain MCK1, active compounds read low 0.0672 | S. cerevisiae deletion strains, locus YNL322C, strain KRE1 (second series), active compounds read low 0.0752 | S. cerevisiae deletion strains, locus YNL322C, strain KRE1, active compounds read low 0.0472 | S. cerevisiae deletion strains, locus YNR049C, strain mso1, active compounds read low 0.0611 | S. cerevisiae deletion strains, locus YNR052C, strain pop2, active compounds read low 0.0593 | S. cerevisiae deletion strains, locus YOL006C, strain TOP1, active compounds read low 0.0836 | S. cerevisiae deletion strains, locus YOL012C, strain htz1 0.185 | S. cerevisiae deletion strains, locus YOL147C, strain pex11, active compounds read low 0.059 | S. cerevisiae deletion strains, locus YOR001W, strain rrp6, active compounds read low 0.0687 | S. cerevisiae deletion strains, locus YOR061W, strain CKA2, active compounds read low 0.0316 | S. cerevisiae deletion strains, locus YOR069W, strain VPS5, active compounds read low 0.052 | S. cerevisiae deletion strains, locus YOR070C, strain gyp1, active compounds read low 0.061 | S. cerevisiae deletion strains, locus YOR080W, strain dia2, active compounds read low 0.0651 | S. cerevisiae deletion strains, locus YOR083W, strain WHI5, active compounds read low 0.0643 | S. cerevisiae deletion strains, locus YOR106W, strain vam3, active compounds read low 0.0643 | S. cerevisiae deletion strains, locus YOR136W, strain idh2, active compounds read low 0.0723 | S. cerevisiae deletion strains, locus YOR144C, strain elg1, active compounds read low 0.0556 | S. cerevisiae deletion strains, locus YOR184W, strain ser1, active compounds read low 0.0771 | S. cerevisiae deletion strains, locus YOR231W, strain MKK1, active compounds read low 0.112 | S. cerevisiae deletion strains, locus YOR265W, strain rbl2, active compounds read low 0.0604 | S. cerevisiae deletion strains, locus YOR270C, strain vph1, active compounds read low 0.0973 | S. cerevisiae deletion strains, locus YOR290C, strain snf2, active compounds read low 0.0739 | S. cerevisiae deletion strains, locus YOR316C, strain cot1, active compounds read low 0.0648 | S. cerevisiae deletion strains, locus YPL051W, strain arl3, active compounds read low 0.0665 | S. cerevisiae deletion strains, locus YPL055C, strain LGE1, active compounds read low 0.0731 | S. cerevisiae deletion strains, locus YPL078C, strain atp4, active compounds read low 0.0694 | S. cerevisiae deletion strains, locus YPL106C, strain sse1, active compounds read low 0.128 | S. cerevisiae deletion strains, locus YPL240C, strain hsp82, active compounds read low 0.0639 | S. cerevisiae deletion strains, locus YPL241C, strain CIN2, active compounds read low 0.0503 | S. cerevisiae deletion strains, locus YPL256C, strain CLN2, active compounds read low 0.129 | S. cerevisiae deletion strains, locus YPR119W, strain clb2, active compounds read low 0.0606 | S. cerevisiae deletion strains, locus YPR141C, strain kar3, active compounds read low 0.0743 | S. cerevisiae deletion strains, locus YPR163C, strain tif3, active compounds read low 0.079 | S. cerevisiae deletion strains, locus YPR167C, strain met16, active compounds read low 0.0606 | S. cerevisiae deletion strains, strain wtn01, active compounds read low 0.0603 | S. cerevisiae strains, strain wild type, active compounds read low 0.0493
